The full list was thinned out, with hits kept by preference.
Dicer inh: blocks human Dicer maturation of pre-miR-21; Q9UPY3; cat-ELCCA pre-miR-21 Dicer processing, chemiluminescence; stronger effect = higher value; z-score at 25 µM; 6% of 47,000 active; in the data active = z-score above about 3, passing the limit was not always enough;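 note: higher signal means more uncleaved substrate so more Dicer inhibition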
Target sequence (Q9UPY3 whole entry, looked up): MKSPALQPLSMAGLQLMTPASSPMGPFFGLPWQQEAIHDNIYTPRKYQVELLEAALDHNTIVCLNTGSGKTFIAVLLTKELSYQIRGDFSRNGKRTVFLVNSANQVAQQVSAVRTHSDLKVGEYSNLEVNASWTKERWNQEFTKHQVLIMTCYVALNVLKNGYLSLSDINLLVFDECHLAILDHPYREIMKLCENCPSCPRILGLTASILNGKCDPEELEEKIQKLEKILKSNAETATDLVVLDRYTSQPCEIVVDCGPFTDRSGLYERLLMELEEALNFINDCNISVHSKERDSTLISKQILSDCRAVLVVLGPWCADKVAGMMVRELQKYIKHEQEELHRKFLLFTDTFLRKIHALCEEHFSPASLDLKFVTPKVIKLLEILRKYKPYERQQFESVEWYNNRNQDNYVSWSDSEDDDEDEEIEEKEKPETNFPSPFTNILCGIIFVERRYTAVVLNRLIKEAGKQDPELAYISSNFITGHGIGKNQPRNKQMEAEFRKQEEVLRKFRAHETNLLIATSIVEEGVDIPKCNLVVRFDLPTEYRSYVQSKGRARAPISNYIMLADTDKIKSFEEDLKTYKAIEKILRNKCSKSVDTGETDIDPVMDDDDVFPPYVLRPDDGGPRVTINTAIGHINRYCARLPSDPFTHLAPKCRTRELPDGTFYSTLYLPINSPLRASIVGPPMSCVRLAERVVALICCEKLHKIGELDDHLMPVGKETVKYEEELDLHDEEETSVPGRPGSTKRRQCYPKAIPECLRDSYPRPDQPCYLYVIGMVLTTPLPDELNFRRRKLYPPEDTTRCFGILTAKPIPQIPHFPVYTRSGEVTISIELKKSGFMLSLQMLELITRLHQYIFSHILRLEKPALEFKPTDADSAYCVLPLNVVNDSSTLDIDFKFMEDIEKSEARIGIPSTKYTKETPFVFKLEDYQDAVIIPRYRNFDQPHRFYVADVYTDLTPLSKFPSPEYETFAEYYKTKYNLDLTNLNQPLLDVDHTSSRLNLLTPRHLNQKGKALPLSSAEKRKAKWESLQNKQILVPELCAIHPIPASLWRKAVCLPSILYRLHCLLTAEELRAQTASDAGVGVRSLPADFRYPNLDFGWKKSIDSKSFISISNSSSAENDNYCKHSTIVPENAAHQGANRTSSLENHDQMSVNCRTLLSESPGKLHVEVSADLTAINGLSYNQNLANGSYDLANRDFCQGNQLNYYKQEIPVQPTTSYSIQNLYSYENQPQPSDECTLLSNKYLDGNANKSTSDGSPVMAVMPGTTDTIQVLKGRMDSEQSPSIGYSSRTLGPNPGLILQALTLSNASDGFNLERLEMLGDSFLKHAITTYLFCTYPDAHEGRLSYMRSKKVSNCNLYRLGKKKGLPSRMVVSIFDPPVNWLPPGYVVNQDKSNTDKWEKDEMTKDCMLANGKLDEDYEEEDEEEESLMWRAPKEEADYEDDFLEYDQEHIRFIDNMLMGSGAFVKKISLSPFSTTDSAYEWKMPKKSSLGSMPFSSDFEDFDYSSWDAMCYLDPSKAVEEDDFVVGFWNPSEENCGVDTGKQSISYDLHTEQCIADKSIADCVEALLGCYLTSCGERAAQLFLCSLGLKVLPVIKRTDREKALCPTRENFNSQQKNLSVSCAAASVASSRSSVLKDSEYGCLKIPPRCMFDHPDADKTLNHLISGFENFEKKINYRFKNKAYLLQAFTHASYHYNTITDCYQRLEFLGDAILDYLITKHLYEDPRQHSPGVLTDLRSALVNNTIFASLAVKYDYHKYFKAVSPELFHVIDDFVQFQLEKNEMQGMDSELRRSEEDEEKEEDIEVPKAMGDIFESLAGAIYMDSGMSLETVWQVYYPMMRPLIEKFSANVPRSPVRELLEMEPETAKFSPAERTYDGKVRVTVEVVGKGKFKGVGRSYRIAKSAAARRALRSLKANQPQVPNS
Large screens that a line does not name were inactive.

CCCc1cc(=O)[nH]c(SCc2ccc(Cl)cc2Cl)n1	none
CC(C)OC(=O)Nc1ccc(Cl)cc1	none
COC(=O)c1sc(SC)c(C(C)=O)c1C	none
Cc1ccccc1CO/N=C\c1[nH]ncc1Br	none
O=C(NC(=S)Nc1ccccc1Cl)c1ccc(F)cc1F	Dicer inh 10
Cc1ccc(OCc2nc(-c3ccccn3)no2)c(C)c1	none
O=c1[nH]nc(SCc2ccccc2)n1-c1cccc(Cl)c1	none
CSc1ncc2c(n1)-c1c(SC)sc(C(=O)Nc3ccc(Cl)cc3)c1CC2	none
CSC(=NCc1cccs1)NC(=O)c1c(Cl)cccc1Cl	none
CCOC(=O)C1CCCN(S(=O)(=O)c2ccc(C(=O)OC)n2C)C1 (centres undefined)	none
CC(=O)n1c2c(c3ccccc31)OC(N)=C(C#N)C2c1ccc(Cl)cc1 (centres undefined)	none
COC(=O)C1=C(Nc2ccc(F)c(Cl)c2)CSC1	none
CC1c2ccsc2CCN1S(C)(=O)=O (centres undefined)	none
CCn1c(SCC(=O)c2c[nH]c3ccccc23)nnc1-c1cccs1	none
Cc1[nH]c2ccccc2c1C(=O)CSc1nnc(-c2ccco2)n1-c1ccccc1	Dicer inh 4.7
NC(=O)c1sc(=S)n(-c2ccc(Cl)cc2)c1N	none
COc1cc(C(F)(F)F)nc2c(C(=O)NNC(=O)c3ccc(Cl)cc3)scc12	none
Cc1cc(C)c(S(=O)(=O)Nc2ccc(-c3cn4ccccc4n3)cc2)cc1C	none
O=C(CSc1ncn[nH]1)c1ccc(O)cc1O	none
Cc1ccc(-n2nnnc2SCCOc2ccc(C)c(C)c2)cc1	Dicer inh 9.8
COC(=O)/C(C#N)=C/c1ccc(Cl)cc1	none
CCOc1ccc(C2c3c(oc4ccc(C)cc4c3=O)C(=O)N2c2nccs2)cc1 (centres undefined)	none
NC(=O)COc1ccc(-c2noc(COc3ccc(Br)cc3)n2)cc1	none
CN(C)c1ccc(C2CC(=O)c3cnc(NCCN4CCOCC4)nc3C2)cc1 (centres undefined)	none
COc1ccc(-c2cc(=O)[nH]c(Sc3c(-c4ccccc4)c4cc(Cl)ccc4[nH]c3=O)n2)cc1	none
COCCNc1nc2c(c(=O)n(C)c(=O)n2C)n1Cc1ccc(Br)cc1	none
COc1cc(C)nc(SCC(N)=O)n1	none
CCOCCOC(=O)C1=C(C)NC2=C(C(=O)CC(c3ccc(Cl)cc3)C2)C1c1ccc(F)cc1 (centres undefined)	Dicer inh 4.2
O=C1NC(=S)/C(=C/c2ccccc2O)S1	none
c1cncc(-c2nc3ccccc3s2)c1	Dicer inh 5.6
c1ccc(-c2csc(NCc3ccco3)n2)nc1	none
COc1ccc(C2CC(=O)C3=C(C2)NC(C)=C(C#N)C3c2cccc(OC)c2OC)cc1 (centres undefined)	none
O=c1cc(-c2ccccc2)nc2nc[nH]n12	none
O=C(NCc1ccc(-n2cccn2)cc1)c1cnn2c1NC(c1ccco1)CC2C(F)(F)F (centres undefined)	none
COCCNC(=O)c1cc2n(n1)C(C(F)(F)F)CC(c1ccco1)N2 (centres undefined)	none
COc1ccc(OC)c(S(=O)(=O)N(C(=O)c2cccnc2)c2ccc3oc(=O)sc3c2)c1	none
CNS(=O)(=O)c1cc(-c2nnc(Nc3ccc4c(c3)OCO4)c3ccccc23)ccc1C	Dicer inh 4.8
O=C1C(=O)N(Cc2ccc(CN3C(=O)C(=O)c4ccccc43)cc2)c2ccccc21	Dicer inh 3
CCCCCOC(=O)CCSc1n[nH]c(=O)[nH]c1=O	none
CN(C)CCCNCc1cccn1C	Dicer inh 3.07
O=C(Nc1ccc(N2CCOCC2)cc1)c1cc2cc(Cl)ccc2[nH]1	Dicer inh 4
Cc1sc2nc(SCC(=O)N3CCCCC3)[nH]c(=O)c2c1C	none
CCSc1nc2c(c(=O)n1C1CCOC(C)(C)C1)C1(CCCC1)Cc1ccccc1-2 (centres undefined)	none
C#Cc1cccc(NC(=S)NNC(=S)Nc2cccc(C#C)c2)c1	Dicer inh 8.9
Cc1ccc2c3c1C(=O)C(=O)N3C(C)(C)CC2(C)c1ccccc1 (centres undefined)	none
CCSCCOC(=O)C1=C(C)NC2=C(C(=O)CCC2)C1c1ccccc1OCc1ccccc1 (centres undefined)	Dicer inh 6
COc1ccc(/C=N/Nc2nc(-c3ccccc3)cs2)cc1	none
CC1CCc2c(sc3nnn(CC(N)=O)c(=O)c23)C1 (centres undefined)	Dicer inh 6.4
O=C(Nc1ccccc1)c1cc2ccc3ccccc3c2s1	Dicer inh 3.5
COCCCN1C(=O)c2ccc3c(=O)n4c5ccc(Cl)cc5nc4c4ccc(c2c34)C1=O	none
CCOC(=O)c1ccc2c(c1)CC/C(=C\c1ccc(F)cc1)C2=O	none
CCCCCCCNC(=O)c1cc([N+](=O)[O-])cc2c1-c1ccc([N+](=O)[O-])cc1C2=O	none
CN1CCN(CC(=O)N2c3ccccc3Sc3ccc(Cl)cc32)CC1	none
CC(=O)ONC(=O)c1ccc([N+](=O)[O-])cc1	none
O=C1CC(c2cccs2)Cc2c1cnc1[nH]n(-c3ccccc3)c(=O)c21 (centres undefined)	none

High-throughput results as filed in PubChem.
